In the supplement of paper PMC7858590:
“And” between values parts separate entries of the source, which are not always exact repeats. Identical values can stand only once. ± gives the standard deviation of the averaged measurements. Over roughly 3,800 compounds, “cell shape (eccentricity) Z-score vs DMSO control” has its median near 1.1; the lowest 2% begin near -4.7. The full list was thinned out, with the lowest values kept by preference.

tested on: human monocyte-derived macrophages (M0); assay: cell shape (eccentricity) Z-score vs DMSO control; higher = more elongated, M2-like morphology; settings: 20 µM; 24 h; macrophage state: M0 (M-CSF)
Procedure: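 Primary human monocyte-derived macrophages (M-CSF differentiated, pooled from 4 donors, 5000 cells/well in 384-well plates) were treated with each compound at 20 uM for 24 h, then fixed and stained with phalloidin/DAPI and imaged on an Opera Phenix (6 fields, about 1000 cells/well). Cell eccentricity was measured with CellProfiler, and a Z-score (t-test) was computed against 4 DMSO control wells in the same row. Negative values mean round (M1-like) cells and positive values mean elongated (M2-like) cells; the paper's hit cutoffs are Z <= -4 (M1) and Z >= 6 (M2). Scale: negative = round, M1-like.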

Compound | cell shape (Z-score)
C/C(=C\CC[C@@H](C)[C@H]1CC[C@@]2(C)C3CC[C@H]4C(C)(C)[C@@H](OC5OC(CO)C(OC6OC(CO)C(O)C(O)C6O)C(O)C5O)CC[C@@]45C[C@@]35CC(O)[C@]12C)C(=O)O (some centres not stated) | 0.155
C[C@@H]1CN([C@H](C)CO)S(=O)(=O)c2ccc(C#Cc3ccncc3)cc2O[C@H]1CN(C)C(=O)Nc1ccc2c(c1)OCO2 | 3.81
C=C1C(=O)OC2CC3(C)CCC=C(CO)C3CC12 (configuration not stated) | -3.71
CN(C)CCCN1c2ccccc2CCc2ccc(Cl)cc21 | 1.86
CC1(C)CCC(C)(C)c2cc([C@@H](O)C(=O)Nc3ccc(C(=O)O)cc3F)ccc21 | 5.37
C[C@@](Cc1ccc(O)c(O)c1)(NN)C(=O)O | 1.55
CCc1cc(C(C)=O)c(O)cc1OCCCCCC(C)(C)c1nnn[nH]1 | 1.49
C=C[C@@](C)(O)CCC1C(=C)CCC2[C@@](C)(CO)CCC[C@]12C (some centres not stated) | 4.09
C/C=C/C#CC#C[C@@H](O[C@@H]1O[C@H](CO)[C@@H](O)[C@H](O)[C@H]1O)[C@H](O)/C=C/CCCO | -5.71
CCCOc1ccc2[nH]c(NC(=O)OC)nc2c1 | -1.59
CC1(C)CC[C@@]2(C(=O)O[C@@H]3O[C@H](CO)[C@@H](O)[C@H](O)[C@H]3O)C(C1)C1=CCC3[C@@]4(C)CC[C@@H](O[C@@H]5O[C@H](CO)[C@@H](O)[C@H](O)[C@H]5O[C@@H]5O[C@H](CO)[C@@H](O)[C@H](O)[C@H]5O)C(C)(C)C4CC[C@@]3(C)[C@]1(C)C[C@H]2O (some centres not stated) | 0.124 ± 0.97
O=C(Nc1ccc([N+](=O)[O-])cc1Cl)c1cc(Cl)ccc1O | -4.1 ± 4.2
C[C@@H]1O[C@@H](O[C@@H]2[C@@H](O)[C@H](OC(=O)[C@]34CCC(C)(C)CC3C3=CCC5[C@@]6(C)CC[C@H](OC7OC(CO)C(OC8OCC(O)C(O)C8O)C(O)C7O)C(C)(C)C6CC[C@@]5(C)[C@]3(C)CC4O)O[C@H]2CO)[C@H](O)[C@H](O)[C@H]1O[C@H]1OC[C@](O)(CO)[C@H]1O (some centres not stated) | -11.6
O=C(/C=C/c1ccccc1)CC(O)CCc1ccccc1 (configuration not stated) | -0.2
COc1ccc(NC(=O)c2ccc(-c3ccc(-c4noc(C)n4)cc3C)cc2)cc1N1CCN(C)CC1 | -0.626
OCc1ccc(-c2ccc(-c3ccc(CO)s3)o2)s1 | -3.3 and -5.19
O=C(NOCC(O)CO)c1cc(Br)c(F)c(F)c1Nc1ccc(I)cc1F (configuration not stated) | -0.375
Nc1ccccc1NC(=O)c1ccc(CNc2nccc(-c3cccnc3)n2)cc1 | -11.8
O=C(O)CN1C(=O)c2cccc3cccc(c23)C1=O | -6.86
COc1ccc(/C=C/C(=O)c2cc(O)ccc2O)cc1 | 2.34
CC(C)NC(=N)NC(=N)Nc1ccc(Cl)cc1 | 0.874

Compound | cell shape (Z-score)
O=c1c(OC2OC(CO)C(O)C(O)C2OC2OC(CO)C(O)C(O)C2O)c(-c2ccc(O)cc2)oc2cc(O)cc(O)c12 (configuration not stated) | 0.138 ± 1.7
COc1cc(C)c2c(c1C=O)Oc1c(c(C)c(O)c3c1C(O)OC3=O)OC2=O (configuration not stated) | -1.59
CC1(C)C2CC[C@]3(C)C(C(=O)C=C4[C@H]5C[C@@](C)(C(=O)O)CC[C@]5(C)CC[C@]43C)[C@@]2(C)CC[C@@H]1O (some centres not stated) | 0.344
CN1C(C(=O)Nc2ccccn2)C(=O)c2ccccc2S1(=O)=O (configuration not stated) | 1.33
C[C@@H]1O[C@@H](O[C@@H]2[C@@H](O)[C@H](O[C@@H]3[C@@H](O)[C@@H](O)[C@H](O[C@H]4[C@H](OC(=O)[C@]56CCC(C)(C)C[C@H]5C5=CCC7[C@@]8(C)C[C@H](O)[C@H](O[C@@H]9O[C@H](C(=O)O)[C@@H](O)[C@H](O)[C@H]9O)[C@@](C)(CO)C8[C@H](O)C[C@@]7(C)[C@]5(C)C[C@H]6O)OC[C@H](O)[C@@H]4O)O[C@H]3C)OC[C@H]2O)[C@H](O)[C@H](O)[C@H]1O (some centres not stated) | 0.295
CC1=C(CO)C(=O)OC([C@@H](C)[C@H]2CCC3C4CC=C5C[C@@H](O[C@@H]6O[C@H](CO)[C@@H](O)[C@H](O)[C@H]6O)C[C@H](O)[C@]5(C)C4CC[C@@]32C)C1 (some centres not stated) | 1.5
CC1(C)CC[C@]2(C(=O)O[C@@H]3O[C@H](CO)[C@@H](O)[C@H](O)[C@H]3O)CC[C@]3(C)C(=CCC4[C@@]5(C)C[C@@H](O)[C@H](O)[C@@](C)(CO)C5[C@H](O)C[C@]43C)C2C1 (some centres not stated) | 4.82 ± 3.7
COc1cc(C(C)/C=C(/C)CC(=O)O)oc(=O)c1C (configuration not stated) | 0.462 ± 0.48
CCOC(=O)N[C@@H]1CC[C@@H]2[C@@H](C1)C[C@H]1C(=O)O[C@H](C)[C@H]1[C@H]2/C=C/c1ccc(-c2cccc(F)c2)cn1 | 5.12
Cc1ccc(O)c(N=Nc2ccccc2)n1 | -7.89
CN(C)CCCSC(=N)N | 0.27
C=C1CCC[C@]2(C)CC[C@@](O)(C(=C)C(=O)O)C[C@@H]12 | -0.504
Nc1ccccc1NC(=O)c1ccc(CNC(=O)OCc2cccnc2)cc1 | -10.6 ± 0.74
C=C1C(=O)O[C@@H]2[C@H]3O[C@]3(C)CC/C=C(/C)CC[C@@H]12 | -9.25
NC(COCc1ccccc1)C(=O)O (configuration not stated) | 1.15
C[C@H](NC(=O)/C(C#N)=C/c1ccc(O)c(O)c1)c1ccccc1 | -2.26
CC1(C)CC[C@]2(C(=O)O[C@@H]3O[C@H](CO[C@@H]4O[C@H](CO)[C@@H](O)[C@H](O)[C@H]4O)[C@@H](O)[C@H](O[C@@H]4O[C@H](CO)[C@@H](O)[C@H](O)[C@H]4O)[C@H]3O)CC[C@]3(C)C(=CCC4[C@@]5(C)CC[C@H](O)[C@@](C)(C(=O)O)C5CC[C@]43C)C2C1 (some centres not stated) | 1.07
CCOc1ccc(Cc2cc([C@@H]3O[C@H](CO)[C@@H](O)[C@H](O)[C@H]3O)ccc2Cl)cc1 | -0.0179
C=C1C(=O)O[C@@H]2/C=C(\C)CC/C=C(\C)CC[C@@H]12 | -1.08
CC(=O)Oc1cc2c(c(C)c1OC(C)=O)CC=C1[C@@]2(C)CC[C@@]2(C)C3C[C@](C)(C(=O)O)CC[C@]3(C)CC[C@]12C (some centres not stated) | -13.8
O=C1c2cccc(O)c2C(=O)c2c(O)cccc21 | 3.05
